The results in this text go back to PubChem BioAssay (Tox21).

Experiment [1] in a line: qHTS assay to identify small molecule agonists of the hypoxia (HIF-1) signaling pathway - cell viability counter screen (AID 1224844; calls by dose curve; note: nearly all actives have a fitted effect of over 50% in size). The procedure, abridged:
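Cells (HRE-bla ME-180, 2,000 per well) sat 5 hrs at 37C, got compound for 17 hrs, were read for CCF4-AM FRET, and were finally lysed with CellTiter-Glo for a 30 min room-temperature luminescence read.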

Experiment [2] is described as follows: qHTS assay to identify small molecule agonists of the hypoxia (HIF-1) signaling pathway (AID 1224846; active = well fitted activation curve with a large enough effect in the signal ratio in the repeat runs, not every such curve was filed as active; the % refers to the signal ratio). The method, boiled down: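 A low-serum medium (0.5% dialyzed FBS) holding 2,000 HRE-bla ME-180 cells per well is preincubated for 5 hrs, dosed with compounds by pintool, and kept a further 17 hrs at 37C, 5% CO2 before CCF4-AM FRET detection of beta-lactamase.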

Experiment [3] in a line: qHTS RealTime-Glo MT Cell Viability Assay in HepG2 cells - 24 hour (AID 1224867). Note: nearly all actives have a fitted effect of over 50% in size. The method, boiled down:
(§1)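 HepG2 suspension premixed with RealTime-Glo reagents is plated at 600 cells per well and left 5 h at 37 C/5% CO2. Compounds in DMSO then go in, and bioluminescence reflecting viable cell number is recorded over 40 h.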

The nature of experiment [4]: A CellTox Green Cytotoxicity Assay to monitor cytotoxicity in HEK293 cells - 0 hour (AID 1224869). Note: nearly all actives have a fitted effect of over 50% in size. The method, boiled down: (§2)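 Fluorescence intensity, read at 0, 8, 16, 24, 32 and 40 h of compound treatment, reflected dye binding to DNA of dead HEK293 cells; compounds (23 nL, DMSO) were added 5 h after plating cells with reagent.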
Experiment [5] in a line: qHTS RealTime-Glo MT Cell Viability Assay in HepG2 cells - 40 hour (AID 1224870). Note: nearly all actives have a fitted effect of over 50% in size. The method, boiled down: (§3)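 Real-time viability: cells seeded at 600 per well together with NanoLuc and cell-permeant prosubstrate, compounds added after 5 h incubation. Luminescence tracked at 0, 8, 16, 24, 32 and 40 h of exposure.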
The nature of experiment [6]: A CellTox Green Cytotoxicity Assay to monitor cytotoxicity in HEK293 cells - 40 hour (AID 1224871). Note: nearly all actives have a fitted effect of over 45% in size. Note: potency is the fitted concentration of half-maximal effect. The method, boiled down: as §2
A short description of experiment [7]: qHTS RealTime-Glo MT Cell Viability Assay in HepG2 cells - 8 hour (AID 1224873). Note: nearly all actives have a fitted effect of over 55% in size. The procedure, abridged: as §3
Experiment [8] in a line: A CellTox Green Cytotoxicity Assay to monitor cytotoxicity in HEK293 cells - 24 hour (AID 1224875). Note: nearly all actives have a fitted effect of over 45% in size. Note: potency is the fitted concentration of half-maximal effect. The procedure, abridged: as §2
The nature of experiment [9]: A CellTox Green Cytotoxicity Assay to monitor cytotoxicity in HepG2 cells - 16 hour (AID 1224876). Note: nearly all actives have a fitted effect of over 45% in size. Note: potency is the fitted concentration of half-maximal effect. The method, boiled down:
(§4)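 Using 1536-well format, dye-containing HepG2 suspension was seeded, allowed 5 h at 37 C/5% CO2, dosed by pintool with compounds, positive and negative controls, and imaged for fluorescence across 40 h.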

Experiment [10] can be described thus: qHTS RealTime-Glo MT Cell Viability Assay in HepG2 cells - 32 hour (AID 1224877). Note: nearly all actives have a fitted effect of over 55% in size. The method, boiled down: as §1
The nature of experiment [11]: A CellTox Green Cytotoxicity Assay to monitor cytotoxicity in HepG2 cells - 24 hour (AID 1224878). Note: nearly all actives have a fitted effect of over 45% in size. Note: potency is the fitted concentration of half-maximal effect. The method, boiled down: as §4
Experiment [12] in a line: A CellTox Green Cytotoxicity Assay to monitor cytotoxicity in HepG2 cells - 40 hour (AID 1224879). Note: nearly all actives have a fitted effect of over 40% in size. Note: potency is the fitted concentration of half-maximal effect. The method, boiled down:
as §4

Experiment [13] in a line: qHTS RealTime-Glo MT Cell Viability Assay in HEK293 cells - 0 hour (AID 1224880). The procedure, abridged:
(§5)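 Viable HEK293 cells reduce a cell-permeant prosubstrate; the product diffuses out and is consumed by NanoLuc in the medium to give light. Compounds went in after a 5 h incubation and plates were read over the treatment course.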

Experiment [14] is described as follows: qHTS assay to identify small molecule agonists of H2AX (AID 1224845; active = well fitted activation curve with a large enough effect in the signal ratio in the repeat runs, not every such curve was filed as active; the % refers to the signal ratio; note: potency is the fitted concentration of half-maximal effect). The method, boiled down:
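Phospho-H2AX Ser139 measured by HTRF (ex 320 nm; em 665 and 620 nm) after 24 hr antibody incubation. Compounds, 15 concentrations, 0.76% DMSO, were applied to CHO-K1 cells for 3hr at 37C before lysis.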

Experiment [15] can be described thus: qHTS assay to identify small molecule agonists of H2AX - cell viability counter screen (AID 1224847; calls by dose curve; note: nearly all actives have a fitted effect of over 30% in size; note: potency is the fitted concentration of half-maximal effect). The method, boiled down: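 Wild-type CHO-K1 cells (10% FBS medium) were plated overnight at 37C, exposed to compounds at 15 concentrations for 3 hr at 37C (0.76% DMSO final), and viability was read as CellTiter-Glo luminescence after 30 min at room temperature.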

The nature of experiment [16]: qHTS RealTime-Glo MT Cell Viability Assay in HEK293 cells - 32 hour (AID 1224868). Note: nearly all actives have a fitted effect of over 50% in size. Note: potency is the fitted concentration of half-maximal effect. The procedure, abridged:
(§6)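 Reads taken at 0, 8, 16, 24, 32 and 40 h from the same wells. HEK293 cells (600/well) carried RealTime-Glo reagents from seeding, with compound added after a 5 h settle at 37 C.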

Experiment [17] can be described thus: qHTS RealTime-Glo MT Cell Viability Assay in HEK293 cells - 40 hour (AID 1224874). Note: nearly all actives have a fitted effect of over 50% in size. Note: potency is the fitted concentration of half-maximal effect. The following applies: RealTime-Glo luminescence; max response: stronger effect = lower value. The method, boiled down: as §5
Experiment [18] can be described thus: qHTS assay to identify small molecule agonists of the estrogen related receptor (ERR) signaling pathway from Tox21 library (AID 1224849; calls by dose curve; note: nearly all actives have a fitted effect of over 15% in size). The following applies: ERR reporter cell line, ONE-Glo luciferase, 18 h; at 92.4 µM (top of the series) unless noted. The procedure, abridged:
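Screening used an NTP-provided ERR luciferase cell line. Compounds in DMSO were added 6 h after seeding and left 18 h at 37 C before a 30 min ONE-Glo step and luminescence reading.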

Experiment [19] is described as follows: qHTS RealTime-Glo MT Cell Viability Assay in HEK293 cells - 16 hour (AID 1224872). Note: nearly all actives have a fitted effect of over 50% in size. Note: potency is the fitted concentration of half-maximal effect. The method, boiled down:
as §6

The nature of experiment [20]: qHTS assay to identify small molecule antagonists of the estrogen related receptor (ERR) signaling pathway from Tox21 library (AID 1224848). Note: nearly all actives have a fitted effect of over 50% in size. Note: potency is the fitted concentration of half-maximal effect. The method, boiled down: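 Antagonist-mode screen of the Tox21 10K library in an NTP-provided ERR reporter cell line; 18 h compound exposure at 37 C, luminescence measured with ONE-Glo.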

Unmarked numbers belong to inactive results. Inconclusive results are not listed. Calls of active or inactive are those of the source. Unless noted, calls come from the whole dose curve; as a rule, active = well fitted curve in the direction sought with a large enough effect in the repeat runs; inconclusive = weak or mixed curves; inactive = no such curve, though single readings can be large; an effect the other way counts as inactive or inconclusive.
% is set by controls: 0 for no effect and ±100 for the full control effect.

Turning to `Cc1cc(C)c(S(=O)(=O)O)cc1N=Nc1cc(S(=O)(=O)O)c2ccccc2c1O`, the Potency entry in [1], in experiment [3], in [4], in experiment [5], in experiment [6] and in experiment [7] was “inactive” throughout. The Potency result in [8], in [9], in experiment [10], in experiment [11], in experiment [12] and in [13] was “inactive” throughout. In experiment [2], the molecule was called inactive.
Regarding `CC(=O)c1ccc2c(c1)[C@H](NC(=O)c1ccc(F)cc1)[C@@H](O)C(C)(C)O2`, the Potency result in experiment [14], in experiment [15], in experiment [3], in [16], in experiment [4] and in experiment [5] was “inactive” each time. For the same molecule, the Potency result in experiment [6], in experiment [7], in experiment [8], in [9], in experiment [10] and in [11] was “inactive” each time. The Potency result in experiment [12] is “inactive”. Also, the molecule was classed as inactive in [2]. Also, the max response in [17] was -0.992%.
`Nc1nc(N)c2nc(CNc3ccc(C(=O)N[C@@H](CCC(=O)O)C(=O)O)cc3)cnc2n1`: the Potency result in [1], in experiment [15], in experiment [3], in experiment [4], in experiment [5] and in experiment [6] was “inactive” each time. Moreover, the Potency entry in experiment [19], in experiment [7], in experiment [8], in [9], in experiment [10] and in [11] was “inactive” in each case. Moreover, the Potency result in experiment [12] and in experiment [13] was “inactive” each time. In addition, the activity change, positive = activation in experiment [18] is -62.3%.
`C[C@H](CCC(=O)O)[C@H]1CC[C@H]2[C@@H]3[C@H](O)C[C@@H]4C[C@H](O)CC[C@]4(C)[C@H]3CC[C@]12C`: the Potency entry in experiment [14], in [20], in experiment [3], in [4], in experiment [5] and in experiment [7] was “inactive” throughout. Besides, the Potency result in experiment [8], in experiment [9], in [10], in experiment [11], in experiment [12] and in experiment [13] was “inactive” each time.
In the case of `Cc1cccc(Oc2ccccc2)c1`, the Potency result in [14], in experiment [3], in experiment [4], in experiment [5], in experiment [6] and in [7] was “inactive” in each case. In addition, the Potency result in experiment [8], in [9] and in [10] was “inactive” throughout. Also, in experiment [2], the outcome was inactive. Also, the figures for the Potency in [20], in [17] and in [12] were 26.6 µM (active), 47.8 µM (active) and 47.8 µM (active), respectively. Besides, the activity change, positive = activation in experiment [18] is -65.1%.
Turning to `CCOC(=O)[C@H](CCc1ccccc1)N[C@H]1CCc2ccccc2N(CC(=O)O)C1=O`, the Potency result in experiment [1] and in experiment [4] was “inactive” in each case. Moreover, the Potency in experiment [9], in experiment [11] and in experiment [12] was 26.8 µM (active) throughout.
`O=C1Nc2cc(Cl)ccc2Oc2ccccc21`: the Potency entry in experiment [1], in experiment [3], in experiment [16], in [4], in experiment [5] and in [6] was “inactive” throughout. For the same molecule, the Potency entry in experiment [19], in experiment [7], in experiment [8], in experiment [9], in experiment [10] and in [11] was “inactive” each time. Also, the Potency result in [12] and in [13] was “inactive” throughout. Besides, the call in experiment [2] was inactive. In addition, the max response in experiment [17] was 5.17%.
As for `CCN(CC)CCNC(C(=O)OCCC(C)C)c1ccccc1` (configuration not stated), the Potency result in [14], in experiment [15], in experiment [20], in [3], in experiment [4] and in [5] was “inactive” each time. Besides, the Potency result in experiment [6], in experiment [19], in experiment [7], in [8], in experiment [9] and in experiment [10] was “inactive” throughout. Besides, the Potency result in experiment [11], in experiment [12] and in [13] was “inactive” in each case. In addition, the molecule was called inactive in experiment [2]. Moreover, the activity change, positive = activation in experiment [18] is 0.0727% [at 42.5 µM]. Besides, in experiment [17], the max response is -10.1%.
Turning to `CC(C)(C)C(=O)OCOP(=O)(COCCn1cnc2c(N)ncnc21)OCOC(=O)C(C)(C)C`, the Potency in experiment [14] was 0.277 µM (active); in [16] it was 0.756 µM (active); in experiment [17], 0.848 µM (active). In experiment [2], the molecule was called inactive. The Potency entry in experiment [15], in [3], in experiment [4], in experiment [5], in [6] and in [7] was “inactive” in each case. Also, the Potency entry in experiment [8], in experiment [9], in [10], in experiment [11], in [12] and in [13] was “inactive” each time. The activity change, positive = activation in [18] is -1.22% [at 42.5 µM].
Consider `CCCCCOC(=O)c1ccc(O)cc1`, for which the Potency result in [14], in [20], in experiment [3], in experiment [4], in [5] and in experiment [7] was “inactive” throughout. Further, the Potency result in experiment [10] is “inactive”. Further, the Potency in [15] is 114 µM (active); in experiment [16], 44.2 µM (active); in experiment [6], 49.6 µM (active); in [19], 44.2 µM (active); in experiment [17], 44.2 µM (active); in [8], 49.6 µM (active). Besides, in experiment [18], the activity change, positive = activation was 37.7% (active).
Consider `ClC(Cl)(Cl)c1ccc(C(Cl)(Cl)Cl)cc1`, for which the Potency entry in [1], in experiment [3], in experiment [16], in experiment [4], in experiment [5] and in experiment [7] was “inactive” each time. For the same molecule, the Potency entry in [8], in experiment [9], in experiment [10], in experiment [11], in experiment [12] and in [13] was “inactive” each time. For the same molecule, in experiment [2], the outcome was inactive. In experiment [17], the max response is -9.34%.
In the case of `O=C(/C=C/c1ccc(O)c(O)c1)O[C@@H]1C[C@](O)(C(=O)O)C[C@@H](O)[C@H]1O`, the Potency result in experiment [1], in experiment [15], in [3], in experiment [16], in [4] and in experiment [6] was “inactive” throughout. The Potency result in experiment [19], in experiment [7], in experiment [8], in experiment [9], in experiment [10] and in experiment [11] was “inactive” in each case. For the same molecule, the Potency result in experiment [12] and in experiment [13] was “inactive” each time. In experiment [17], the max response was -3.27%.
`CCCOc1ccc2nc(NC(=O)OC)[nH]c2c1`: the result in experiment [2] was inactive. In addition, the Potency entry in experiment [3], in experiment [4], in experiment [5], in [6], in experiment [19] and in experiment [7] was “inactive” throughout. Moreover, the Potency entry in [8], in experiment [9], in [10], in experiment [11] and in [13] was “inactive” each time. Moreover, the Potency in experiment [12] was 0.477 µM (active).
`COCCOCCOCCOCCOC`: the Potency result in experiment [14], in [15], in [3], in experiment [16], in experiment [4] and in experiment [5] was “inactive” in each case. Besides, the Potency result in experiment [6], in experiment [19], in experiment [7], in experiment [8], in [9] and in experiment [10] was “inactive” throughout. For the same molecule, the Potency entry in experiment [11], in experiment [12] and in [13] was “inactive” each time. Moreover, the max response in [17] was -6.35%.
